Laboratory results reported in the supplement of paper PMC10849652.
About 8,800 targets were measured; listed, in parts, are those with a hit and a random draw of the rest. About 0.5% of all pairs of compound and target were hits. A number with no mark means an inactive call.

Tests used:
Experiment in all cases: log2 fold change, soluble protein after heating vs DMSO (PISA); higher = thermal stabilisation; K562 lysate, 10 uM; active = over 0.2 and 3.5 SD of the protein, either way, in both replicates (recomputed)
nilotinib = compound: Cc1cn(-c2cc(NC(=O)c3ccc(C)c(Nc4nccc(-c5cccnc5)n4)c3)cc(C(F)(F)F)c2)cn1 [nilotinib]
Summary of the method: (§1)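 K562 pellets were dounce-homogenised in PBS pH 7.4 with 1 mM MgCl2, and the crude extract at 1 mg/mL protein was treated with 10 μM compound for 30 min. Aliquots were heated for 3 min across 48°C-58°C, pooled, and brought to 0.5% NP-40 at 4°C; soluble protein was the supernatant after 21,000xg for 90 min. Soluble protein was quantified by TMTpro 16plex LC-MS/MS with channel sums equalised, and reported as log2 fold change in thermal stability against DMSO controls, with values from duplicates.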

[1] = compound: Cc1nc(Nc2n[nH]c3c2CN(C(=O)N[C@H](CN(C)C)c2ccccc2)C3(C)C)c2sccc2n1
Summary of the method: as §1

dasatinib = compound: Cc1nc(Nc2ncc(C(=O)Nc3c(C)cccc3Cl)s2)cc(N2CCN(CCO)CC2)n1 [dasatinib]
Summary of the method: as §1

[2] = compound: Cc1ncc(-c2ccnc(Nc3ccc(S(C)(=O)=O)cc3)n2)n1C(C)C
Summary of the method: as §1

[3] = compound: Cn1cc(-c2ccc3c(c2)CCN3C(=O)Cc2cccc(C(F)(F)F)c2)c2c(N)ncnc21
Summary of the method: as §1

quisinostat = compound: Cn1cc(CNCC2CCN(c3ncc(C(=O)NO)cn3)CC2)c2ccccc21 [quisinostat]
Summary of the method: as §1

tipifarnib = compound: Cn1cncc1[C@@](N)(c1ccc(Cl)cc1)c1ccc2c(c1)c(-c1cccc(Cl)c1)cc(=O)n2C [tipifarnib]
Summary of the method: as §1

[4] = compound: NC(=O)Nc1cc(-c2cccc(F)c2)sc1C(=O)N[C@H]1CCCNC1
Summary of the method: as §1

[5] = compound: NC(=O)c1cnc(N[C@@H]2CCCC[C@@H]2N)nc1Nc1cccc(-n2nccn2)c1
Summary of the method: as §1

[6] = compound: NC1(c2ccc(-c3nc4ccn5c(=O)[nH]nc5c4cc3-c3ccccc3)cc2)CCC1
Summary of the method: as §1

[7] = compound: NCC(=O)Nc1ccc(-n2nc(C(F)(F)F)cc2-c2ccc3c(ccc4ccccc43)c2)cc1
Summary of the method: as §1

vorinostat = compound: O=C(CCCCCCC(=O)Nc1ccccc1)NO [vorinostat]
Summary of the method: as §1

silmitasertib = compound: O=C(O)c1ccc2c(c1)nc(Nc1cccc(Cl)c1)c1ccncc12 [silmitasertib]
Summary of the method: as §1

[8] = compound: O=C1NC(=O)C(c2cnc3ccccn23)=C1c1cn2c3c(cc(F)cc13)CN(C(=O)N1CCCCC1)CC2
Summary of the method: as §1

entospletinib = compound: c1cn2cc(-c3ccc4cn[nH]c4c3)nc(Nc3ccc(N4CCOCC4)cc3)c2n1 [entospletinib]
Summary of the method: as §1

Chain of UniProt Q8NHG7 (Q8NHG7 whole entry, looked up): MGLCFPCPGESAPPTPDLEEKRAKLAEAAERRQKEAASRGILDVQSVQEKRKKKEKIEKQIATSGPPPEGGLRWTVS
Chain of UniProt Q6P1M0 (Q6P1M0 whole entry, looked up): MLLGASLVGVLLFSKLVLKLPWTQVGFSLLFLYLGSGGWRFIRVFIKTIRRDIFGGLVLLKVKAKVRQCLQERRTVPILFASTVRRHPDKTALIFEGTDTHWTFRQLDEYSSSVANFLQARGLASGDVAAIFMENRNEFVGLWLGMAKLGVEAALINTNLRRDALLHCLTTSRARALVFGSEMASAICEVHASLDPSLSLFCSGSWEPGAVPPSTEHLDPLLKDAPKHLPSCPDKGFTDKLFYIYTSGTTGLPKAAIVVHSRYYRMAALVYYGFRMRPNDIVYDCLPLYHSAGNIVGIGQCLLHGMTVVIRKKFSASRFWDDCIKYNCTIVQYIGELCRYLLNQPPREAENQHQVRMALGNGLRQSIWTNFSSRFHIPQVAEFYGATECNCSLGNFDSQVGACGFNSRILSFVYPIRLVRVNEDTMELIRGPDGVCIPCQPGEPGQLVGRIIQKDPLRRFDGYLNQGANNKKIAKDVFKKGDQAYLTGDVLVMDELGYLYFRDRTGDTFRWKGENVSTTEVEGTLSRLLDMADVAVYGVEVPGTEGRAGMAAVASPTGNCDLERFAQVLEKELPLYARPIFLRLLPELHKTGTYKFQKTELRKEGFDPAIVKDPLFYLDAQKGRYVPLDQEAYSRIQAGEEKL
Chain of UniProt Q96BD8 (Q96BD8 whole entry, looked up): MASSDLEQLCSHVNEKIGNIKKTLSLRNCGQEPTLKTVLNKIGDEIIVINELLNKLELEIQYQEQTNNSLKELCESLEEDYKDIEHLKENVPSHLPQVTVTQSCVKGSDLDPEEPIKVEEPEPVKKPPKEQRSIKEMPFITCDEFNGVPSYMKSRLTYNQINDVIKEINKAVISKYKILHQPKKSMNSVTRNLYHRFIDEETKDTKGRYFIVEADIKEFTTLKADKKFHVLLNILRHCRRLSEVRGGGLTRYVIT
Chain of UniProt Q13573 (Q13573 whole entry, looked up): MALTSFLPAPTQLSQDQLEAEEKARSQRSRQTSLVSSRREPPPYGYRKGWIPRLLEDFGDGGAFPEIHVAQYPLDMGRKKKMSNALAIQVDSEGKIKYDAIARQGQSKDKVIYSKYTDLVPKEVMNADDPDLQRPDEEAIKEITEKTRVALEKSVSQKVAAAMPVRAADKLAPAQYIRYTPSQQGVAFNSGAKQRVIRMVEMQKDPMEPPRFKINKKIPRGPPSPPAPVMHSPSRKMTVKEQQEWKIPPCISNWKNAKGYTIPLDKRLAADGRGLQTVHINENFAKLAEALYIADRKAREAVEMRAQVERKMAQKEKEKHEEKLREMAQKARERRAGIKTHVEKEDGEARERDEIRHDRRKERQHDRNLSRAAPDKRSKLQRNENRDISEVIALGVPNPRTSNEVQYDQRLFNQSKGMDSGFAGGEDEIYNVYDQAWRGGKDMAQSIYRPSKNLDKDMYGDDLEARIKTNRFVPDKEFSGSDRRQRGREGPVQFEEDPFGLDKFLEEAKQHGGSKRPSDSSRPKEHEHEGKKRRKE
Chain of UniProt P41440 (P41440 whole entry, looked up): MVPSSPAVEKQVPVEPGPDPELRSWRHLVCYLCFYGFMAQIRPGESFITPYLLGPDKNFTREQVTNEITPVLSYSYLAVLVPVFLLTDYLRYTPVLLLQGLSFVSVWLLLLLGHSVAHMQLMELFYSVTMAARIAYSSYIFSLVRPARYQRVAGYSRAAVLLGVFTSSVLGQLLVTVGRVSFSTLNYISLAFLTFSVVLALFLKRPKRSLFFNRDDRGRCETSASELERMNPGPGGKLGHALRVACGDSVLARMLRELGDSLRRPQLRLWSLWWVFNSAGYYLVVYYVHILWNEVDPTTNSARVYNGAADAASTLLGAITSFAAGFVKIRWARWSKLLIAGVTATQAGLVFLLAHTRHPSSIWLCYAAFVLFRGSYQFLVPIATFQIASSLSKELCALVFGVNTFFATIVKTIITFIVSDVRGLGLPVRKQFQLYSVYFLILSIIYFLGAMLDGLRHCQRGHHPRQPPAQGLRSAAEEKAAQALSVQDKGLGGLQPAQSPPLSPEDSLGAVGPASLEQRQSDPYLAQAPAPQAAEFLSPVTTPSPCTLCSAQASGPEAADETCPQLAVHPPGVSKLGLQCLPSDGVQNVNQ
Chain of UniProt P35610 (P35610 whole entry, looked up): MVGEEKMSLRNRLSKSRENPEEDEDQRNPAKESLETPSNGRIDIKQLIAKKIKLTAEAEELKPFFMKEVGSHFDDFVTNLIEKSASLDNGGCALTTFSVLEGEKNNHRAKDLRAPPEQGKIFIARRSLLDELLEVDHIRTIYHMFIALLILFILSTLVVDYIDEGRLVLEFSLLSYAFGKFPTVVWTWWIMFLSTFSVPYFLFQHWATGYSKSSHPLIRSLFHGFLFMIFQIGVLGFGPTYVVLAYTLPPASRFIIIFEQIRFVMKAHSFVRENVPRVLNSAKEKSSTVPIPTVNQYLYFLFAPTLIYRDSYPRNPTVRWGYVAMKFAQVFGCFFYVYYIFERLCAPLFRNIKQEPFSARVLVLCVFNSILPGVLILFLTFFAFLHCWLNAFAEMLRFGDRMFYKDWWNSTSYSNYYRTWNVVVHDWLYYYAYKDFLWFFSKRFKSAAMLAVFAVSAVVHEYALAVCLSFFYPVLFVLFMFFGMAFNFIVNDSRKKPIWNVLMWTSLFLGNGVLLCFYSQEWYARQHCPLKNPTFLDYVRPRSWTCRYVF
Chain of UniProt Q86XK3 (Q86XK3 whole entry, looked up): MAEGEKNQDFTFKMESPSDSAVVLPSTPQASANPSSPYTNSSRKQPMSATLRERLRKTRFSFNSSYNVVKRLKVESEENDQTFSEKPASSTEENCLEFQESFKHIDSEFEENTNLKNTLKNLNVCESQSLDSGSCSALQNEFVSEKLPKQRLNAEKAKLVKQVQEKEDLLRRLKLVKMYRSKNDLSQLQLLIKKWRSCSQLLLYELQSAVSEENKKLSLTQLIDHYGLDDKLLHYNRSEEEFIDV
Chain of UniProt Q13242 (Q13242 whole entry, looked up): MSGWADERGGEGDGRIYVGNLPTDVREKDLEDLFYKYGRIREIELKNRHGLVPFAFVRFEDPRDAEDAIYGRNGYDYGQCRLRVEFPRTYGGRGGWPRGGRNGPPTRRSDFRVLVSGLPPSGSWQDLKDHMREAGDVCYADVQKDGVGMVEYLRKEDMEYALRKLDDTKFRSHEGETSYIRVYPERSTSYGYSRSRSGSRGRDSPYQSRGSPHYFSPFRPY
Chain of UniProt Q08AE8 (Q08AE8 whole entry, looked up): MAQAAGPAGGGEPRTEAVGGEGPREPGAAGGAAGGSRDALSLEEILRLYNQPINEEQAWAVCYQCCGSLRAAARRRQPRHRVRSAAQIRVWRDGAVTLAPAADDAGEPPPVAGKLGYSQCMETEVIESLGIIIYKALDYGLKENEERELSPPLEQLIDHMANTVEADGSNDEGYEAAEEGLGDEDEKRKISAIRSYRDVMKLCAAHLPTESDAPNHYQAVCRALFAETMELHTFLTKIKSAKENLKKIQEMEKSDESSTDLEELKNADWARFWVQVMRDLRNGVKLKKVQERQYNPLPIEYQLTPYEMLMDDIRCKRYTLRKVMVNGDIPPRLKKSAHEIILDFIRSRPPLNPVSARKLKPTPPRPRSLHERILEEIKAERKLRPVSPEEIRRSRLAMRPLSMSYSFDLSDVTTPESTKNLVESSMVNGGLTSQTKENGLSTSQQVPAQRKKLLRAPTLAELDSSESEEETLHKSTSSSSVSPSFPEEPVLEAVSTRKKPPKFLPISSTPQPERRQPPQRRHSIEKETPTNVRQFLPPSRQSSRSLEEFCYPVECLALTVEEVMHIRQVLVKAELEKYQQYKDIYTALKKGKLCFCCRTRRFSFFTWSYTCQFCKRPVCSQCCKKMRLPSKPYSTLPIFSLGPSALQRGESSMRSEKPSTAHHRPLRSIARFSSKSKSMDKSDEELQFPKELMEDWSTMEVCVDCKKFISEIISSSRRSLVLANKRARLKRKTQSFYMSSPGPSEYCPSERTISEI
Chain of UniProt Q01650 (Q01650 whole entry, looked up): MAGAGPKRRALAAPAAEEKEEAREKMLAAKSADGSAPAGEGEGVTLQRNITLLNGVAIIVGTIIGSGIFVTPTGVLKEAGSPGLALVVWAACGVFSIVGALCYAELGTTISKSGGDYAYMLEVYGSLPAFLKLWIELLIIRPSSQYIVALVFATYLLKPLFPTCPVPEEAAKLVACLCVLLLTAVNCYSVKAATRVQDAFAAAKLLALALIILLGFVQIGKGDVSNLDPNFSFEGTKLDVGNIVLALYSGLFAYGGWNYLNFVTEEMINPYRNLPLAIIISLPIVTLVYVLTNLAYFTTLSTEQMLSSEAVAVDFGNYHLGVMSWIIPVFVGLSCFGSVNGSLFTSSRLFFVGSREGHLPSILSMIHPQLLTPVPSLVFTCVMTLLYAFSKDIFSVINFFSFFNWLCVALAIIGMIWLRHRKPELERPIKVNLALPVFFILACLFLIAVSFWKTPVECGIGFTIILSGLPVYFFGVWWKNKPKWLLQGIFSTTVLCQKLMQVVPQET
Chain of UniProt Q8WVK7 (Q8WVK7 whole entry, looked up): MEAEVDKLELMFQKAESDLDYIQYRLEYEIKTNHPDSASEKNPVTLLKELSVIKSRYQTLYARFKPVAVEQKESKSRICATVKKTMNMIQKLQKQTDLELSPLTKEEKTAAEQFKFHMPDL
Chain of UniProt Q14849 (Q14849 whole entry, looked up): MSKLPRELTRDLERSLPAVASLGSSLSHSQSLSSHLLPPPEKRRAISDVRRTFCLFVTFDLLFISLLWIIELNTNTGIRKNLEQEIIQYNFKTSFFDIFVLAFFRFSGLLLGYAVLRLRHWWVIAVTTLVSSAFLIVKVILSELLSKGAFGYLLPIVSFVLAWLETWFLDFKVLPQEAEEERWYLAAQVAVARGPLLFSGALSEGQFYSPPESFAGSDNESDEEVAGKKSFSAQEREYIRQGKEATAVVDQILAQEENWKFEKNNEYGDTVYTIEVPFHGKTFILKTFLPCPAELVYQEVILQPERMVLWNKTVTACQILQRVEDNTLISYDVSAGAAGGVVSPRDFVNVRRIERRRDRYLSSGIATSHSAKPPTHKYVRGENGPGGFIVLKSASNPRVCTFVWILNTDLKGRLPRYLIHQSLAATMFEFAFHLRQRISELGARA

| Target | log2 fold change (nilotinib) | log2 fold change [1] | log2 fold change (dasatinib) | log2 fold change [2] | log2 fold change [3] | log2 fold change (quisinostat) | log2 fold change (tipifarnib) | log2 fold change [4] | log2 fold change [5] | log2 fold change [6] | log2 fold change [7] | log2 fold change (vorinostat) | log2 fold change (silmitasertib) | log2 fold change [8] | log2 fold change (entospletinib) |
| --- | --- | --- | --- | --- | --- | --- | --- | --- | --- | --- | --- | --- | --- | --- | --- |
| SPATA5 (UniProt Q8NB90) | 0.001 | 0.006 | -0.052 | -0.002 | 0.011 | -0.023 | -0.002 | 0.03 | 0.001 | -0.064 | 0.005 | -0.247 | 0.048 | -0.011 | 0.013 |
| SYPL1 (UniProt Q16563) | -0.005 | -0.006 | 0.013 | 0.025 | -0.014 | -0.075 | 0.034 | -0.002 | -0.013 | -0.044 | -0.003 | 0.005 | -0.03 | -0.02 | 0.014 |
| STMN3 (UniProt Q9NZ72) | -0.068 | 0.218 | 0.035 | -0.041 | -0.032 | 0.006 | 0.176 | -0.022 | -0.006 | 0.052 | -0.028 | 0.065 | -0.033 | -0.004 | 0.07 |
| SLC30A9 (UniProt Q6PML9) | -0.026 | 0.013 | -0.035 | -0.049 | 0.055 | 0.041 | 0.14 | -0.044 | -0.026 | -0.008 | -0.109 | 0.071 | -0.058 | 0.004 | -0.027 |
| SPIRE1 (UniProt Q08AE8) | 0.064 | 0.011 | 0.037 | -0.03 | 0.025 | -0.186 | 0.055 | -0.032 | 0.042 | -0.01 | 0.092 | 0.15 | -0.02 | -0.129 | 0.076 |
| SLC27A4 (UniProt Q6P1M0) | -0.061 | 0.002 | 0.026 | -0.036 | 0.048 | -0.123 | 0.096 | 0.036 | -0.023 | 0.036 | -0.127 | -0.257 (active) | 0.016 | -0.002 | 0.07 |
| SLC19A1 (UniProt P41440) | -0.026 | 0.014 | 0.019 | -0.032 | -0.017 | -0.077 | -0.01 | -0.015 | -0.027 | -0.004 | 0.003 | 0.01 | -0.024 | -0.054 | -0.002 |
| SOAT1 (UniProt P35610) | 0.313 (active) | -0.019 | 0.071 | -0.065 | -0.022 | -0.12 | 0.072 | -0.042 | 0.045 | -0.013 | 0.014 | 0.005 | 0 | -0.037 | 0.015 |
| SVIP (UniProt Q8NHG7) | -0.006 | 0 | -0.066 | 0.089 | -0.013 | 0.034 | 0.004 | -0.095 | -0.012 | -0.004 | 0.023 | 0.171 | -0.041 | -0.013 | -0.012 |
| SFR1 isoform 2 (UniProt Q86XK3) | -0.029 | 0.068 | 0.055 | 0.045 | -0.058 | -0.029 | 0.072 | -0.004 | 0.02 | -0.039 | 0.092 | -0.074 | 0.023 | -0.026 | -0.043 |
| SKA2 (UniProt Q8WVK7) | -0.062 | 0.015 | 0.005 | 0.005 | 0.026 | 0.122 | -0.052 | -0.022 | 0.004 | -0.023 | 0.086 | -0.364 (active) | -0.035 | 0.067 | -0.028 |
| SLC7A5 (UniProt Q01650) | 0.022 | 0.008 | 0.055 | 0.014 | 0.008 | -0.106 | 0.003 | 0 | -0.029 | -0.003 | 0.034 | 0.109 | -0.04 | 0.013 | 0.03 |
| TARDBP (UniProt Q13148) | -0.146 | -0.079 | -0.005 | -0.051 | 0.007 | -0.087 | -0.554 (active) | 0.136 | 0.021 | 0.027 | 0.044 | -0.44 (active) | 0.086 | -0.268 | -0.027 |
| SRP54 (UniProt P61011) | 0.039 | 0.006 | -0.021 | 0 | 0.034 | 0.048 | -0.047 | -0.001 | -0.013 | -0.015 | 0.003 | -0.241 (active) | 0.008 | 0.021 | -0.004 |
| SRSF9 (UniProt Q13242) | 0.02 | 0.01 | -0.079 | 0.02 | -0.005 | 0.008 | 0.047 | -0.012 | 0.029 | -0.002 | -0.182 | -0.113 | 0.069 | -0.035 | 0.007 |
| SKA1 (UniProt Q96BD8) | -0.095 | 0.052 | -0.034 | 0.023 | -0.032 | -0.104 | 0.039 | 0.038 | -0.042 | 0.014 | 0.057 | -0.586 (active) | -0.036 | -0.07 | -0.021 |
| SNRNP40 (UniProt Q96DI7) | 0.018 | 0.03 | -0.007 | 0.019 | -0.004 | -0.027 | 0.012 | 0.013 | -0.012 | 0.002 | 0.01 | 0.233 | -0.012 | 0.022 | 0.03 |
| SLC25A17 (UniProt O43808) | -0.049 | 0.006 | 0.01 | 0.032 | 0.023 | -0.125 | -0.068 | 0.028 | 0.038 | -0.026 | 0.021 | 0.015 | -0.026 | -0.033 | -0.027 |
| STARD3 isoform 3 (UniProt Q14849) | -0.06 | -0.008 | 0.272 (active) | 0.063 | 0.02 | 0.027 | -0.047 | -0.039 | 0.015 | 0.026 | 0.022 | 0.065 | 0.047 | 0.03 | -0.025 |
| SNW1 (UniProt Q13573) | 0.002 | -0.009 | 0.024 | -0.036 | -0.015 | 0.012 | 0.009 | -0.016 | -0.01 | -0.01 | 0.011 | 0.224 (active) | -0.003 | -0.012 | 0.009 |
| SLC25A36 (UniProt Q96CQ1) | 0.081 | -0.007 | 0.012 | 0.04 | 0.085 | 0.045 | -0.119 | -0.08 | 0.003 | -0.031 | -0.172 | -0.071 | 0.001 | 0.033 | 0.013 |
